Source: PubChem
RE007 growth inh: less growth of the S. pombe RE007 Vpr strain; S. pombe RE007 Vpr strain, BacTiter-Glo ATP luminescence, 24 h; hit rate 0.21% among 360,000; Potency, µM (highest dose often 92.2 µM), for inactives: at the highest dose activity change, negative = less growth, actives largely listed as inhibitors; active means well fitted falling curve with a large enough effect; inconclusive means small, poorly fitted or top-dose-only effect; inactive means no such curve, though single readings can be large or run the other way; further: nearly all actives have a fitted effect of over 50% in size
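Fission yeast RE007 carrying one integrated HIV-1 vpr copy, seeded at OD 0.01 in PMG+AL medium with 23 nL pinned compound. Grown 24 h at 30 degrees; viability read by BacTiter-Glo luminescence after 5 min.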
Sm TGR inh: inhibitors of Schistosoma mansoni thioredoxin glutathione reductase | Potency, µM (top dose mostly 114 µM), for the others: at the top dose activity change, negative = inhibition, most hits filed as inhibitors | purified TGR, DTNB reduction, TNB absorbance 405 nm | hit rate 3% among 360,000; further: nearly all actives have a fitted effect of over 60% in size
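First, TGR (20 nM dispensed) and NADPH were mixed with compound. Second, a 15 min room-temperature incubation followed. Third, further NADPH and then DTNB were added to start the reaction. Finally, TNB absorbance was monitored kinetically.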
LmPK inh: LmPK (Leishmania mexicana) enzyme inhibition. purified LmPK, Kinase-Glo ATP luminescence, 1 h. Potency, µM (top dose mostly 57.5 µM), for inactives: at the highest dose activity change, negative = inhibition, actives largely listed as inhibitors. hit rate 0.37% among 290,000
Target sequence (Q27686 whole entry, looked up): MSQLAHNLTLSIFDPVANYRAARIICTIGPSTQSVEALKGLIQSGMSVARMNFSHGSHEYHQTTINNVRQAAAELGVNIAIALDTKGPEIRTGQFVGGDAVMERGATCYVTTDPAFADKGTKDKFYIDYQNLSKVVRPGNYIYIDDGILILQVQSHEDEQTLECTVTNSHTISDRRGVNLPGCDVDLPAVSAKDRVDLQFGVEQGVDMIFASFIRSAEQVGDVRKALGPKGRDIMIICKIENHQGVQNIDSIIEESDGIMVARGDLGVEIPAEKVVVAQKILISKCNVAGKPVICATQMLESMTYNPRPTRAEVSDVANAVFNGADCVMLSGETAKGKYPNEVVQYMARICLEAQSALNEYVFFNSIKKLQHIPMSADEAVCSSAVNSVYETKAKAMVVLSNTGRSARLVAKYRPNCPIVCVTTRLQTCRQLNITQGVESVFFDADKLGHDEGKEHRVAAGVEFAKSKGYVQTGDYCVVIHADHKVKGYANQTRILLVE
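In 50 mM imidazole pH 7.2 with 7 mM MgCl2, LmPK (0.1 nM) turned over PEP (0.5 mM) and ADP (0.1 mM) for 1 h at room temperature. Luciferase read-out of ATP.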
AMA1 RON2 block: disrupts binding of P. falciparum AMA1 to RON2; AlphaScreen AMA1-biotinylated RON2 peptide binding; AID 720542; hit rate 0.2% among 360,000; Potency, µM (highest dose often 58.2 µM), inactives show at the top dose activity change, negative = inhibition, most hits filed as inhibitors;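 further: 0% = vehicle wells and -100% = peptide control; nearly all actives have a fitted effect of over 45% in size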
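AMA1 (3D7) with his tag at 25 nM final met compounds first, then biotinylated RON2 peptide at 25 nM; detection used donor plus acceptor beads, 10 µg/mL apiece, read by AlphaScreen after 30 min at room temperature.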
TbPYK inhibitor: inhibitors of Trypanosoma brucei pyruvate kinase | TbPYK enzyme, Kinase-Glo Plus ATP luminescence, 45 min | Q57TT1 | Potency, µM (series often up to 76.8 µM), for inactives: at the highest dose activity, negative = inhibition, hits mostly inhibitors | hit rate 0.12% among 410,000 | AID 624173; further: nearly all actives have a fitted effect of over 50% in size
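Glycolytic pyruvate kinase of T. brucei was incubated with substrate, test compound and 130 uM ADP for 45 minutes at room temperature. Luminescent Kinase-Glo Plus signal was measured after 10 minutes.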
An asterisk follows results filed as active; ? = inconclusive; · = no result shown; [ ] = dose if it differs, or a comment. Most compounds without a hit are left out; they make up all but 3.2% or so of the library. Unless noted, the call rests on the fitted dose curve; in most records, active means well fitted curve in the direction sought with a large enough effect; inconclusive means small, poorly fitted or top-dose-only effect, or another doubt; inactive means no such curve, though single readings can be large; an effect the other way counts as inactive or inconclusive. Unless noted, on the % scale 0 is the no-effect control and ±100 the full control effect; potency means the concentration at half of the fitted maximal effect.

SMILES | RE007 growth inh | Sm TGR inh | LmPK inh | AMA1 RON2 block | TbPYK inhibitor
Oc1ccc(-c2cnns2)c(O)c1 | 16% | 79µM* | -7% | 16% | -20%
CCc1nc2ccc(C(=O)N3CCN(c4ccccc4)CC3)cc2nc1CC | 8% | 8% | 6% | -6% | 3%
COc1ccc(Br)cc1CNC(=O)C(C)n1nc(C)n2c(cc3occc32)c1=O (stereo not drawn) | · | 0% | · | · | 7%
CCCN1CCN(C(=O)c2ccc(-c3ccc([N+](=O)[O-])cc3)o2)CC1 | 4% | ? | · | -6% | ?
O=C(CCl)Nc1ccc2c(c1)OCO2 | 22% | 16µM* | 6% | -1% | -3%
C[C@](N)(Cc1ccc(O)c(O)c1)C(=O)O | 7%[18.4 µM] | 22µM* | 3% | 11µM* | -7%
CC(=O)c1cccc(NC(=O)c2nc3ccccc3n(C)c2=O)c1 | · | -4% | · | · | -15%
CCN(C(=O)CCS(=O)(=O)c1cccc2nsnc12)c1cccc(C)c1 | 0% | ? | -7% | 3% | 1%
COc1cc(-c2n[nH]c(=S)n2-c2ccccc2C(F)(F)F)cc(OC)c1OC | 19% | 0% | 18µM* | 59% | ?
CSc1nc2ccc(NC(=O)NC(=O)c3c(F)cccc3F)cc2s1 | -7% | -1% | -3% | 0% | 1%
CCOc1ccccc1CN1CCN(Cc2ccc3cccc(OC)c3n2)CC1CCO (stereo not drawn) | -1% | 25µM* | 1% | 3% | 5%
CCC(=O)Nc1ccc(NC(=S)NC(=O)/C=C/c2ccco2)cc1 | 15% | 28µM* | 15% | 85% | 8%
CCCn1c(NCc2ccco2)nc2ccccc21 | -6% | -1% | 0% | -7% | 0%
CCCCc1cc2c(cn1)C(=O)C(C)(OC(C)=O)C(=O)C2 (stereo not drawn) | · | · | -7%[11.5 µM] | · | ·
COc1ccc2c(c1)CC(C(=O)Nc1c(C)cc(C)cc1C)CO2 (stereo not drawn) | · | 2% | · | · | -3%
Cc1ccc(Cl)cc1N1CCN(S(=O)(=O)c2ccc3c(c2)C(C(C)C)C(=O)N3)CC1 (stereo not drawn) | · | 2% | · | · | -5%
CCOc1ccc(-n2c(CCc3ccccc3)n[nH]c2=S)cc1 | 13% | -27% | ? | 51% | 3.2µM*
O=C1/C(=C/c2ccco2)N=C(N2CCCCC2)N1c1ccccc1 | 5% | 45µM* | -1% | -3% | -3%
Cc1ccc(-c2n[nH]c(=S)n2/N=C/c2cccn2C)cc1 | 4% | 11% | 7.9µM* | 63% | 5µM*
Cc1ccc(C)c(Cn2c(SCC(=O)N(C)Cc3ccccc3)nc3ccccc32)c1 | · | 6% | · | · | 5%
O=C(O)c1cc(-c2ccc(-c3ccc(F)cc3)o2)nc2ccccc12 | -13% | 13µM* | 0% | -7% | ?
COC(=O)N1CCC[C@@]2(CCN(C(=O)Nc3cccc(C#N)c3)C2)C1 | · | · | · | · | 6%
O=C(NC1CC1)C1=C[C@@H](c2coc3ccccc3c2=O)C[C@@H](OCCCCO)O1 | 1% | 45µM* | 1% | -12% | -8%
CCOC(=O)C1=C(C)N(c2ccccc2)C(=O)/C1=C\c1ccco1 | -3% | 45µM* | 3% | -27% | -3%
O=C(c1ccco1)n1nc(-c2ccccc2)nc1NCc1ccc(F)cc1 | · | -4% | · | · | -7%
SMILES | RE007 growth inh | Sm TGR inh | LmPK inh | AMA1 RON2 block | TbPYK inhibitor
Oc1ccc2ccccc2c1N=Nc1ccccc1F | -15% | -24% | -5% | 10µM* | 0%
CCCCn1c(SCC(=O)c2ccccc2)nc2c(sc3ccccc32)c1=O | · | -8% | · | · | -1%
CC(C)(C)C(=O)NC(=S)NCCc1ccccc1 | -19% | 20µM* | -8% | 0% | -1%
O=C(CSc1nnc(-c2ccc(F)cc2)o1)N1CCCc2ccccc21 | · | 0% | · | · | -7%
CCc1ccc(-n2c(Cc3ccccc3)n[nH]c2=S)cc1 | -4% | 3% | -5% | 137% | 4µM*
Cc1cc(F)ccc1NC(=O)CN1C(=O)CCc2cc(S(=O)(=O)N3CCOCC3)ccc21 | · | 7% | · | · | 2%
COc1ccc(CCN2C(=O)CC(NC34CC5CC(CC(C5)C3)C4)C2=O)cc1OC (stereo not drawn) | -5% | 40µM* | 1% | -3% | 0%
O=C(COC(=O)c1ccc([N+](=O)[O-])o1)NCc1ccc(F)cc1 | -20% | · | · | 3% | -6%
C=CCNC(=S)Nc1sc2c(c1C(N)=O)CCCC2 | -14% | 1% | -2% | 59% | -26%
Cc1ccccc1C(=O)N1CC/C(=N/OS(=O)(=O)O)c2ccc(Cl)cc21 | · | · | · | · | -8%
CC1(C)Cc2c(c(-c3ccco3)nc3sc4c(NCCN5CCOCC5)ncnc4c23)CO1 | -3% | 40µM* | 1% | -5% | -3%
COc1ccc2c(C)nc(Nc3nc(C)c(C)c(=O)[nH]3)nc2c1 | 1% | 12% | -4% | 4% | 0%
O=c1cc(-c2ccccc2)n2c(SCc3c(F)cccc3Cl)nnc2[nH]1 | · | 9% | · | · | -6%
C=CCN1c2ccccc2[C@]23C[C@@H](C(=O)OC)N(S(=O)(=O)c4c(C)noc4C)C2=NC(C(=O)OC)=C(C(=O)OC)[C@H]13 | · | · | -6%[11.5 µM] | · | ·
C=CC(=O)Oc1ccc(N2Cc3ccccc3C2=O)cc1 | 7.9µM* | · | · | 0% | -28%
Cc1ccccc1N1C(=O)CC(Sc2nnc(-c3ccccc3)o2)C1=O (stereo not drawn) | ? | 2.8µM* | -1% | -3% | ?
C#CCNC(=O)C1=C[C@@H](c2ccccc2)C[C@@H](OCc2ccc(CO)cc2)O1 | 0% | 45µM* | 4% | -1% | 1%
CC(C(=O)NCc1cccs1)n1cccc1 (stereo not drawn) | -4% | -4% | -1% | 2% | 0%
CC(=O)c1ccc(S(=O)(=O)N2CCCC(N(C)CCc3ccccn3)C2)cc1 (stereo not drawn) | 0% | 20µM* | 7% | 0% | 0%
CCCN(CCC)C(=O)CC(c1ccccc1)c1ccco1 (stereo not drawn) | 5% | 14µM* | 1% | -10% | -4%
Nc1c(C(=O)NCCc2ccccc2)nnn1CC(=O)Nc1ccc(Cl)cc1 | · | 2% | · | · | -9%
COc1cccc(NC(=O)c2c(C)oc3nc(C)nc(N4CCCC4)c23)c1 | · | 2% | · | · | -8%
Cc1ccccc1-c1cc2nc(NCc3ccc(N(C)C)cc3)n(C)c(=O)c2s1 | 12% | · | · | 18µM* | -3%
Cc1ccc(/C=C2\C(=O)NC(=S)N(c3ccc(F)cc3)C2=O)s1 | 2% | ? | -2% | 14% | ?
